Test results: paper PMC5540273 (PLoS ONE, 2017)

What was measured:
Settings in all cases: concentration: 1 μM, replicates: in singlicate; n = 1
[1] = tested on: T1, SNARK
T1 construct: gene NUAK2

[2] = tested on: SNRK
[3] = tested on: SRC
[4] = tested on: SRMS
[5] = tested on: SRPK1
[6] = tested on: SRPK2
[7] = tested on: SRPK3
[8] = tested on: STK16
[9] = tested on: STK33
[10] = tested on: STK35
[11] = tested on: STK36
[12] = tested on: STK39
[13] = tested on: SYK
[14] = tested on: SgK110
[15] = tested on: T2, TAK1
T2 construct: gene MAP3K7

[16] = tested on: TAOK1
[17] = tested on: TAOK2
[18] = tested on: TAOK3
[19] = tested on: TBK1
[20] = tested on: TEC
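Also: KINOMEscan kinase panel screen.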

Row | Structure (SMILES) | %Inh [1] | %Inh [2] | %Inh [3] | %Inh [4] | %Inh [5] | %Inh [6] | %Inh [7] | %Inh [8] | %Inh [9] | %Inh [10] | %Inh [11] | %Inh [12] | %Inh [13] | %Inh [14] | %Inh [15] | %Inh [16] | %Inh [17] | %Inh [18] | %Inh [19] | %Inh [20]
1 | Cn1cc(-c2cnc(N)c3c(-c4ccc5c(c4)CCN5C(=O)Cc4ccccc4)csc23)cn1 [GSK2593074] | 12% | 0% | 81% | 55% | 3% | 0% | 0% | 24% | 0% | 4% | 0% | 0% | 16% | 8% | 33% | 0% | 0% | 0% | 23% | 14%
2 | CC(=O)Nc1cn2nc(Oc3cccc(NC(=O)c4cccc(C(F)(F)F)c4)c3)ccc2n1 | 0% | 0% | 99.9% | 11% | 0% | 22% | 9% | 10% | 3% | 1% | 0% | 15% | 14% | 0% | 21% | 0% | 34% | 0% | 57% | 18%
3 | COc1cc(Nc2ccnc3cc(-c4ccncc4)ccc23)cc(OC)c1OC.Cl [GW494610] | 0% | 0% | 96.1% | 0% | 0% | 0% | 18% | 0% | 0% | 6% | 9% | 11% | 0% | 0% | 0% | 0% | 0% | 0% | 0% | 5%
4 | Cl.Cl.NC(CNC(=O)c1cc(Br)c(-c2ccnc3[nH]ccc23)s1)c1ccccc1 (stereo not shown) [GSK1322949] | 74% | 0% | 0% | 0% | 80% | 80% | 83% | 61% | 53% | 20% | 0% | 5% | 27% | 0% | 36% | 66% | 3% | 44% | 20% | 1%
5 | COC(=O)Nc1nc2ccc(Oc3ccc(CC(=O)Nc4cc(C(F)(F)F)ccc4F)cc3)cc2[nH]1 [GW680903] | 0% | 0% | 0% | 0% | 31% | 0% | 0% | 0% | 0% | 0% | 7% | 0% | 0% | 0% | 0% | 0% | 0% | 0% | 4% | 0%
6 | Cc1ccc(NC(=O)c2ccc(Cl)c(Cl)c2)cc1-c1ccc(C(=O)Nc2ccncc2)cc1 [GSK1398460] | 9% | 0% | 23% | 0% | 34% | 0% | 14% | 14% | 0% | 0% | 0% | 0% | 21% | 4% | 12% | 0% | 0% | 0% | 23% | 15%
7 | Nc1ncc(-c2cn[nH]c2)c2scc(-c3ccc4c(c3)CCN4C(=O)Cc3ccccc3)c12 [GSK2593067] | 10% | 0% | 69% | 59% | 44% | 0% | 0% | 0% | 2% | 0% | 0% | 0% | 25% | 0% | 0% | 0% | 0% | 0% | 1% | 4%
8 | Cc1cc(-c2c(-c3ccc(F)cc3)ncn2CCCN2CCOCC2)nc(N)n1 [SB-222517] | 0% | 0% | 22% | 26% | 0% | 0% | 19% | 0% | 0% | 0% | 18% | 7% | 26% | 40% | 3% | 0% | 38% | 0% | 42% | 0%
